PubChem BioAssay AID1159580 (chemical genetic matrix, 2015)
Values joined by “and” are separate entries in the source; they are usually repeats but may differ in a detail not shown here. Equal values may be shown once. Hit rate of the full screen: of about 5,500 compounds, about 2,000 (36%) were called active. Roughly 18% stayed inconclusive and do not appear here. Rule as the data show it: active = normalized growth mostly below about 0.91 (no sharp cut-off); inconclusive = no clear call, values can overlap the other calls; inactive = mostly above about 0.92. This is one part of the list.

Assay: chemical genetic growth profiling, strain panel (AID 1159580);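 also: tested at 20 µM; growth read once vehicle control cultures reached saturation at 30 °C; 1 = growth at the plate median or of vehicle wells; lower values mean less growth of the strain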
Conditions: growth OD

Measured: normalized growth

COc1ccc2[nH]cc(CCNC(C)=O)c2c1
inactive: S. cerevisiae deletion strains, locus YJR075W, strain HOC1, stronger effect = lower value 1.07 | S. cerevisiae deletion strains, locus YKL009W, strain mrt4, stronger effect = lower value 1.01 | S. cerevisiae deletion strains, locus YKL068W, stronger effect = lower value 1.01 | S. cerevisiae deletion strains, locus YKL085W, strain MDH1 (second series), stronger effect = lower value 1.01 | S. cerevisiae deletion strains, locus YKL085W, strain MDH1, stronger effect = lower value 1.01 | S. cerevisiae deletion strains, locus YKL160W, strain elf1, stronger effect = lower value 0.979 | S. cerevisiae deletion strains, locus YKL190W, strain CNB1, stronger effect = lower value 1 | S. cerevisiae deletion strains, locus YKR001C, strain vps1, stronger effect = lower value 1.03 | S. cerevisiae deletion strains, locus YKR026C, strain gcn3, stronger effect = lower value 0.97 | S. cerevisiae deletion strains, locus YKR091W, strain srl3, stronger effect = lower value 0.969 | S. cerevisiae deletion strains, locus YLL001W, strain dnm1, stronger effect = lower value 0.971 | S. cerevisiae deletion strains, locus YLL026W, stronger effect = lower value 0.979 | S. cerevisiae deletion strains, locus YLL041C, strain sdh2, stronger effect = lower value 0.977 | S. cerevisiae deletion strains, locus YLR027C, strain aat2, stronger effect = lower value 0.975 | S. cerevisiae deletion strains, locus YLR039C, strain RIC1, stronger effect = lower value 1.04 | S. cerevisiae deletion strains, locus YLR058C, strain SHM2, stronger effect = lower value 1.01 | S. cerevisiae deletion strains, locus YLR102C, strain apc9, stronger effect = lower value 1.03 | S. cerevisiae deletion strains, locus YLR113W, strain HOG1, stronger effect = lower value 1 | S. cerevisiae deletion strains, locus YLR221C, strain rsa3, stronger effect = lower value 0.969 | S. cerevisiae deletion strains, locus YLR258W, strain gsy2, stronger effect = lower value 0.973 | S. cerevisiae deletion strains, locus YLR262C, strain YPT6 (second series), stronger effect = lower value 0.987 | S. cerevisiae deletion strains, locus YLR262C, strain YPT6, stronger effect = lower value 1.02 | S. cerevisiae deletion strains, locus YLR268W, strain sec22, stronger effect = lower value 1.03 | S. cerevisiae deletion strains, locus YLR320W, strain mms22, stronger effect = lower value 0.955 | S. cerevisiae deletion strains, locus YLR330W, strain CHS5, stronger effect = lower value 1.01 | S. cerevisiae deletion strains, locus YLR342W, strain FKS1 (second series), stronger effect = lower value 1.01 | S. cerevisiae deletion strains, locus YLR342W, strain FKS1, stronger effect = lower value 0.983 | S. cerevisiae deletion strains, locus YLR357W, strain rsc2, stronger effect = lower value 0.93 | S. cerevisiae deletion strains, locus YLR370C, strain arc18, stronger effect = lower value 0.974 | S. cerevisiae deletion strains, locus YLR371W, strain rom2, stronger effect = lower value 1.02 | S. cerevisiae deletion strains, locus YLR384C, strain iki3, stronger effect = lower value 0.951 | S. cerevisiae deletion strains, locus YLR418C, strain cdc73, stronger effect = lower value 1.05 | S. cerevisiae deletion strains, locus YML016C, strain PPZ1, stronger effect = lower value 1.01 | S. cerevisiae deletion strains, locus YML032C, strain rad52, stronger effect = lower value 1.03 | S. cerevisiae deletion strains, locus YML120C, strain ndi1, stronger effect = lower value 0.982 | S. cerevisiae deletion strains, locus YML124C, strain tub3, stronger effect = lower value 1.02 | S. cerevisiae deletion strains, locus YMR058W, strain fet3, stronger effect = lower value 0.974 | S. cerevisiae deletion strains, locus YMR078C, strain ctf18, stronger effect = lower value 1.03 | S. cerevisiae deletion strains, locus YMR125W, strain sto1, stronger effect = lower value 0.956 | S. cerevisiae deletion strains, locus YMR129W, stronger effect = lower value 0.977 | S. cerevisiae deletion strains, locus YMR205C, strain PFK2, stronger effect = lower value 0.979 | S. cerevisiae deletion strains, locus YMR223W, strain ubp8, stronger effect = lower value 1.03 | S. cerevisiae deletion strains, locus YMR231W, strain pep5, stronger effect = lower value 0.957 | S. cerevisiae deletion strains, locus YMR263W, strain SAP30, stronger effect = lower value 1.01 | S. cerevisiae deletion strains, locus YMR307W, strain GAS1, stronger effect = lower value 1.05 and 0.978 | S. cerevisiae deletion strains, locus YNL067W, strain RPL9B, stronger effect = lower value 1.01 | S. cerevisiae deletion strains, locus YNL071W, strain lat1, stronger effect = lower value 0.975 | S. cerevisiae deletion strains, locus YNL128W, strain TEP1, stronger effect = lower value 1.02 | S. cerevisiae deletion strains, locus YNL153C, strain GIM3, stronger effect = lower value 1.01 | S. cerevisiae deletion strains, locus YNL175C, strain NOP13, stronger effect = lower value 1.02 | S. cerevisiae deletion strains, locus YNL183C, strain NPR1, stronger effect = lower value 0.942 | S. cerevisiae deletion strains, locus YNL197C, strain WHI3, stronger effect = lower value 1.01 | S. cerevisiae deletion strains, locus YNL209W, strain ssb2, stronger effect = lower value 0.971 | S. cerevisiae deletion strains, locus YNL224C, strain SQS1, stronger effect = lower value 1 | S. cerevisiae deletion strains, locus YNL233W, strain BNI4, stronger effect = lower value 1.02 | S. cerevisiae deletion strains, locus YNL248C, strain rpa49, stronger effect = lower value 0.968 | S. cerevisiae deletion strains, locus YNL250W, strain rad50, stronger effect = lower value 1.04 | S. cerevisiae deletion strains, locus YNL271C, strain bni1, stronger effect = lower value 1.05 | S. cerevisiae deletion strains, locus YNL298W, strain CLA4, stronger effect = lower value 1.03 | S. cerevisiae deletion strains, locus YNL307C, strain MCK1, stronger effect = lower value 1.04 | S. cerevisiae deletion strains, locus YNL322C, strain KRE1 (second series), stronger effect = lower value 0.968 | S. cerevisiae deletion strains, locus YNL322C, strain KRE1, stronger effect = lower value 1 | S. cerevisiae deletion strains, locus YNR049C, strain mso1, stronger effect = lower value 0.972 | S. cerevisiae deletion strains, locus YNR052C, strain pop2, stronger effect = lower value 1.03 | S. cerevisiae deletion strains, locus YOL006C, strain TOP1, stronger effect = lower value 1.07 | S. cerevisiae deletion strains, locus YOL012C, strain htz1 1.19 | S. cerevisiae deletion strains, locus YOL147C, strain pex11, stronger effect = lower value 1.02 | S. cerevisiae deletion strains, locus YOR001W, strain rrp6, stronger effect = lower value 0.988 | S. cerevisiae deletion strains, locus YOR061W, strain CKA2, stronger effect = lower value 1.01 | S. cerevisiae deletion strains, locus YOR069W, strain VPS5, stronger effect = lower value 0.997 | S. cerevisiae deletion strains, locus YOR070C, strain gyp1, stronger effect = lower value 0.988 | S. cerevisiae deletion strains, locus YOR080W, strain dia2, stronger effect = lower value 0.972 | S. cerevisiae deletion strains, locus YOR083W, strain WHI5 (second series), stronger effect = lower value 1.01 | S. cerevisiae deletion strains, locus YOR083W, strain WHI5, stronger effect = lower value 0.98 | S. cerevisiae deletion strains, locus YOR106W, strain vam3, stronger effect = lower value 0.982 | S. cerevisiae deletion strains, locus YOR136W, strain idh2, stronger effect = lower value 1.04 | S. cerevisiae deletion strains, locus YOR144C, strain elg1, stronger effect = lower value 1.02 | S. cerevisiae deletion strains, locus YOR184W, strain ser1, stronger effect = lower value 1.04 | S. cerevisiae deletion strains, locus YOR231W, strain MKK1, stronger effect = lower value 1.02 | S. cerevisiae deletion strains, locus YOR265W, strain rbl2, stronger effect = lower value 0.984 | S. cerevisiae deletion strains, locus YOR270C, strain vph1, stronger effect = lower value 0.966 | S. cerevisiae deletion strains, locus YOR290C, strain snf2, stronger effect = lower value 0.972 | S. cerevisiae deletion strains, locus YOR316C, strain cot1, stronger effect = lower value 1.03 | S. cerevisiae deletion strains, locus YPL051W, strain arl3, stronger effect = lower value 0.967 | S. cerevisiae deletion strains, locus YPL055C, strain LGE1, stronger effect = lower value 1.04 | S. cerevisiae deletion strains, locus YPL078C, strain atp4, stronger effect = lower value 0.977 | S. cerevisiae deletion strains, locus YPL106C, strain sse1, stronger effect = lower value 0.978 | S. cerevisiae deletion strains, locus YPL240C, strain hsp82, stronger effect = lower value 0.977 | S. cerevisiae deletion strains, locus YPL241C, strain CIN2, stronger effect = lower value 1 | S. cerevisiae deletion strains, locus YPL256C, strain CLN2, stronger effect = lower value 1.01 | S. cerevisiae deletion strains, locus YPR119W, strain clb2, stronger effect = lower value 1.02 | S. cerevisiae deletion strains, locus YPR141C, strain kar3, stronger effect = lower value 1.03 | S. cerevisiae deletion strains, locus YPR163C, strain tif3, stronger effect = lower value 1.02 | S. cerevisiae deletion strains, locus YPR167C, strain met16, stronger effect = lower value 1.03 | S. cerevisiae deletion strains, strain wtn01, stronger effect = lower value 1.02 | S. cerevisiae strains, strain wild type, stronger effect = lower value 1.01
